# Measurements taken from paper PMC4336329 (PLoS ONE, 2015).
# Hit rate of the full screen: of about 310,000 compounds, about 14,000 (4.5%) showed an effect of 50% or more. The effect is printed as a negative number. Many of the other results were omitted from the sample, so strong results are more common in it than they were.
# Target: human ether-à-go-go-related gene (hERG) potassium channel (human, UniProt Q12809)
# Assay: primary screen, population patch clamp on CHO cells stably expressing hERG; higher = less effect of the substance
# 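Also: peak tail current of the secondary pulse compared with the same well before compound.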
# Sequence of human ether-à-go-go-related gene (hERG) potassium channel (Q12809 whole entry, looked up): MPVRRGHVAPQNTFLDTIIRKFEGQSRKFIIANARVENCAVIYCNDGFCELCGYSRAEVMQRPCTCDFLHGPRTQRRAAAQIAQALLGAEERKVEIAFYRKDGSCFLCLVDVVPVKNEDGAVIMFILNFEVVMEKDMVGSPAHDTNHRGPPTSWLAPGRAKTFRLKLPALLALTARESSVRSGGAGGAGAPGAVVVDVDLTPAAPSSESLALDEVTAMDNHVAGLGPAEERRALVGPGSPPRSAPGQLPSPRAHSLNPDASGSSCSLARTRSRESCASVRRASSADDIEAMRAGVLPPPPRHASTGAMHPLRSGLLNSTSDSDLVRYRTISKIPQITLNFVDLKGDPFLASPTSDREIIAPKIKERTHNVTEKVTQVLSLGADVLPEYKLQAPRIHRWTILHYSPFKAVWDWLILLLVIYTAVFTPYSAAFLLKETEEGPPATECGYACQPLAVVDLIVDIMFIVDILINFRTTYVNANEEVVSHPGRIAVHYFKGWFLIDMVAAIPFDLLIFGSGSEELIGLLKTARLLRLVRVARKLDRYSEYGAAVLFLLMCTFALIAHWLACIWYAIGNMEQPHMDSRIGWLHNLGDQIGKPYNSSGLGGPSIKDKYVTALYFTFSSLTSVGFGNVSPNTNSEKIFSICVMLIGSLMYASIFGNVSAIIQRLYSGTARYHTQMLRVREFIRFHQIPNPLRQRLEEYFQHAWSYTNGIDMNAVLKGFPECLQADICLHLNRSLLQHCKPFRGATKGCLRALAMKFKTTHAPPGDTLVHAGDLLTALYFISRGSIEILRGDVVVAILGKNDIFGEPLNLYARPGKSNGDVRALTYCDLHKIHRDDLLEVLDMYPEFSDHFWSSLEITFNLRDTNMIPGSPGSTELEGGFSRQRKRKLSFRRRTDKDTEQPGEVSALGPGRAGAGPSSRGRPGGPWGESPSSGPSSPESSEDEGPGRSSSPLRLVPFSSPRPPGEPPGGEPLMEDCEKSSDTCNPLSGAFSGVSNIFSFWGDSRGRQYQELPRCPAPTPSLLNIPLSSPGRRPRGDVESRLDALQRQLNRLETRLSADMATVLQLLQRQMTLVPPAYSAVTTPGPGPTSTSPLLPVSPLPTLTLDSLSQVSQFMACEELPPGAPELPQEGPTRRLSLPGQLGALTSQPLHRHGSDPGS
row,SMILES,"hERG current change (%, negative = inhibition) at 10uM [%]"
1,Cc1ccc2[nH]c(-c3cccc(N)c3)cc2c1,18.4
2,CCOc1ccccc1NC(=O)c1cccc2c1C(=O)N(C1CCCCC1)C2,9.57
3,O=C(O)CSc1nnc(COc2cccc3ccccc23)n1Cc1ccccc1,21.3
4,Cc1ccc2c(CC(=O)Nc3cccc(S(=O)(=O)N4CCOCC4)c3)coc2c1,-51.4
5,COCCN=C1Sc2nc3ccc(C)cc3cc2CN1Cc1ccco1,-61
6,O=C(NCc1ccncc1)C1CCC(=O)N(CCc2ccc(Cl)cc2)C1 (stereo not drawn),-65.5
7,CN(C(=O)COC(=O)CNS(=O)(=O)/C=C/c1ccccc1)C1CCS(=O)(=O)C1 (stereo not drawn),23.3
8,O=C(O)CCC(=O)N1CCN(c2cccc(Cl)c2)CC1,12
9,COc1ccc(CCNC(=O)C(=O)NCCCN2CCOCC2)cc1,7.99
10,O=C(Nc1ccc(O)cc1)c1cc(S(=O)(=O)N2CCCC2)ccc1Cl,-14.9
11,CCOC(=O)c1nnn(-c2nonc2-c2ccccc2)c1C,-25.2
12,Cc1cccc(-c2noc(CNC(=O)COc3ccccc3C)n2)c1,-1.88
13,CC(NC(=O)c1ccc(NC2=NC3CS(=O)(=O)CC3S2)cc1)c1ccccc1 (stereo not drawn),12.9
14,O=C(C1CCCN1S(=O)(=O)c1cccc2nsnc12)N1CCCCCC1 (stereo not drawn),7.97
15,Cn1c(N2CCOCC2)cc(=O)n(C)c1=O,-18.2
16,O=C(NCC1CCCO1)c1onc(CSc2cccc3ccccc23)c1C(=O)O (stereo not drawn),14.4
17,CCCn1c(=O)c(C(=O)NNS(=O)(=O)c2ccc(NC(=O)OC)cc2)c(O)c2ccccc21,9.85
18,CC(C)N1CC23C=CC(O2)C(C(=O)OCc2ccccc2)C3C1=O (stereo not drawn),3.29
19,O=C(Nc1ccc2nc(C3CC3)n(Cc3ccccc3)c(=O)c2c1)C1CC1,-6.15
20,CC(C)CCC(O)(CCC(C)C)C(=O)NNc1ccccc1,-0.649

row,SMILES,"hERG current change (%, negative = inhibition) at 10uM [%]"
1,Cc1ccc(NC(=S)N(CCCN2CCOCC2)Cc2cccnc2)cc1C,7.44
2,COc1ccc(OCC(=O)Nc2ccccc2N2CCN(C)CC2)cc1,-38.6
3,CC(=O)N1N=C(c2ccc([N+](=O)[O-])cc2)CC1c1ccccc1Cl (stereo not drawn),-66
4,Cc1ccc(NC(=O)N2CCC(C(=O)c3ccc(F)cc3)CC2)cc1,-3.84
5,O=C(COc1ccc(Cl)cc1)N(Cc1ccc(F)cc1)C1CCS(=O)(=O)C1 (stereo not drawn),-63.3
6,Cn1c2c(c(=O)n(C)c1=O)CN(Cc1ccco1)CN2,4.7
7,CCn1cc(/C=C(\NC(=O)c2ccccc2F)C(=O)NCCCn2ccnc2)c2ccccc21,-69
8,OC(COc1ccc(F)cc1Cl)CN1CCC(Cc2ccccc2)CC1 (stereo not drawn),-84.6
9,O=C(C1CCCN1C(=O)c1cccs1)N1CCN(Cc2ccc3c(c2)OCO3)CC1 (stereo not drawn),-6.29
10,COc1ccc(C2=NS(=O)(=O)N(C)C(C(=O)N(C)Cc3ccccc3)=C2)cc1OC,-6.75
11,Cc1n[nH]c(=O)c2c(NC(=O)CSc3cc(Cl)ccc3Cl)oc(C)c12,-10.9
12,COC(=O)c1cc2oc3ccccc3c2n1Cc1ccccn1,-8.74
13,O=C(O)CN1C(=O)/C(=C/c2ccccc2Br)Oc2ccccc21,4.16
14,O=S(=O)(c1ccc(Cl)cc1)N1CCN(Cc2c[nH]c3ccccc23)CC1,-18.8
15,O=C(c1ccc(F)cc1)N1CCN(c2cc(N3CCCCC3)c(F)cc2[N+](=O)[O-])CC1,-24.6
16,O=C(NNc1ccc(Cl)cc1)C1CCC1,16.6
17,c1coc(CNc2nc(-c3cccs3)cs2)c1,-9.83
18,COc1ccc(N(C(=O)CNC(=O)c2ccco2)C(C(=O)NC2CCCC2)c2ccncc2)cc1 (stereo not drawn),13.1
19,COCCNC(=S)N(CCCN(C)C)Cc1cc2cc3c(cc2[nH]c1=O)OCCO3,24.9
20,CN1CC(C(=O)c2ccc(Cl)cc2)C(c2ccc(N(C)C)cc2)C1 (stereo not drawn),-57.9

row,SMILES,"hERG current change (%, negative = inhibition) at 10uM [%]"
1,CCCCCNCc1ccc(OCc2ccc(Cl)nc2)c(OC)c1,-45.8
2,O=C(C1=C[C@H](c2coc3ccccc3c2=O)C[C@H](OCCCCO)O1)N1CCN(Cc2ccc3c(c2)OCO3)CC1,-64.4
3,COc1ccc(C(CC(=O)c2ccccc2)S(=O)(=O)c2ccc(C)cc2)cc1 (stereo not drawn),12.8
4,CN(C1CCS(=O)(=O)C1)S(=O)(=O)c1cccs1 (stereo not drawn),-51.6
5,COc1ccc(CN(C)C(=O)c2cccc(Oc3ccccc3)c2)c(OC)c1OC,-20.6
6,CCc1nc(N2CCN(C(C)=O)CC2)c(C#N)c2c1COC(C)(C)C2,-0.704
7,O=C(NCC1CCCO1)c1ccc[nH]1 (stereo not drawn),12.3
8,COc1ccc2cc(CN(Cc3ccco3)Cc3nnnn3C3CCCCC3)c(=O)[nH]c2c1,-19.4
9,CC(=O)Nc1ccc(C(=O)OCc2ccc(F)cc2)cc1,-10.9
10,Cc1ccc(C)c(Cn2c(CN(C)Cc3ccccc3)nc3c2c(=O)n(C)c(=O)n3C)c1,-51.3
11,COc1cccc(CN2CCN(Cc3[nH]c4ccccc4c3C)CC2CCO)c1 (stereo not drawn),-60.5
12,CN1CCN(Cc2c(C(=O)N/N=C/c3cccc(Br)c3)nnn2-c2nonc2N)CC1,-74.8
13,CNC(=O)CSc1nnc(-c2ccco2)n1-c1cccc(OC)c1,-0.723
14,Cc1nnc(NC(=O)C2CCN(C(=O)c3ccco3)CC2)s1,13.4
15,O=[N+]([O-])c1ccc(CSC2=NCCS2)cc1,-15.3
16,O=S(=O)(Cc1ccccc1)N1CCN(C/C=C/c2ccccc2)CC1,-5.88
17,COC(=O)c1cn(CC(=O)Nc2ccc(OC)cc2)c2ccccc12,8.2
18,Cc1c(C)c(C)c(CN2CCSCC2)c(C)c1C,18.4
19,Cc1ccc(S(=O)(=O)N(C)C)cc1NC(=O)c1ccncc1,4.33
20,O=C(NC1CCN(Cc2ccccc2)CC1)c1ccccc1F,-23.7
